Screens from PubChem.
USP8 inh: human USP8 deubiquitinase inhibition | purified USP8, Ub-rhodamine cleavage fluorescence, 30 min | inhibition, % at 20 µM | 47,000 compounds, 4.2% hits
UCHL1 inh: human UCHL1 deubiquitinase inhibition | inhibition, % at 20 µM | 47,000 compounds, 0.2% hits | P09936 | purified UCHL1, Ub-rhodamine cleavage fluorescence
Target sequence (P09936 whole entry, looked up): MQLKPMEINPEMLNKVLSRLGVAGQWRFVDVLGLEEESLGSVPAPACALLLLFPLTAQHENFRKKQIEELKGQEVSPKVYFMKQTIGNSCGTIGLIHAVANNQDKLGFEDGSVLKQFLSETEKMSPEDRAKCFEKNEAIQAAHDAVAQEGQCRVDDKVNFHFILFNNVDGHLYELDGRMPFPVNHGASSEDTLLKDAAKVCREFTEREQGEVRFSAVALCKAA
USP7 block: human USP7 deubiquitinase inhibition. purified USP7, Ub-rhodamine cleavage fluorescence. Q93009. 47,000 compounds, 0.3% hits. inhibition, % at 20 µM
USP10 inh: human USP10 deubiquitinase inhibition. Q14694. purified USP10, Ub-rhodamine fluorescence, 60 min. inhibition, % at 20 µM. 47,000 compounds, 1.1% hits
* = called active by the depositor. This is a sample that favours compounds with a hit; in the whole collection about 4.6% have one here. No stated cut-off is given here; in the data, active means inhibition above about 30%; inactive means the rest.

Results for COc1cccc2cc(C(=O)C3=C(O)C(=O)N(CCCN(C)C)C3c3ccco3)oc12 (configuration not stated) ?
USP8 inh: 44*; UCHL1 inh: 0; USP7 block: 1; USP10 inh: -5

What do the screens show for `O=C1NC(=O)/C(=C/c2ccc(OC(=O)c3ccc(Cl)cc3Cl)cc2)N1`?
USP8 inh: 94*; UCHL1 inh: 4; USP7 block: 5; USP10 inh: 45*

Results for O=C(COc1ccccc1-c1nnc(-c2ccccc2)o1)Nc1ccc(F)cc1F ?
USP8 inh: 32*; UCHL1 inh: 2; USP7 block: 4; USP10 inh: 3

How did CNc1nccc(-c2ccc(F)cc2)c1C#N do in these assays?
USP8 inh: 4; UCHL1 inh: 1; USP7 block: -2; USP10 inh: 1

What do the screens show for `Cc1sc(NC(=O)CN2CCc3ccccc3C2)nc1-c1ccc2c(c1)CCN2C(=O)C(C)C`?
USP8 inh: 47*; UCHL1 inh: -17; USP7 block: -24; USP10 inh: -10

How did O=C(NCc1ccc2c(c1)OCO2)c1cc(-c2cc(Cl)ccc2O)n[nH]1 do in these assays?
USP8 inh: 50*; UCHL1 inh: 5; USP7 block: 12; USP10 inh: 9

Results for CC(=O)C1=C(O)[C@@]2(O)C(=O)c3c(c(C)c4ccc(C)c(O)c4c3O)C[C@H]2[C@@H](N)C1=O ?
USP8 inh: -104; UCHL1 inh: 53*; USP7 block: 50*; USP10 inh: -3

What do the screens show for `COC1=CC(=O)c2c(O)c3c(c(C)c2C1=O)C[C@@]1(O)[C@H](O[C@H]2CC[C@H](O[C@H]4C[C@@](C)(O)[C@H](OC(=O)c5c(C)ccc(C)c5O)[C@H](C)O4)[C@@H](C)O2)C(=O)C(C(C)=O)=C(O)[C@@]1(O)C3=O`?
USP8 inh: -90; UCHL1 inh: 58*; USP7 block: 55*; USP10 inh: -6

What do the screens show for `CC(NC(=O)c1cc(-c2ccc(C(C)(C)C)cc2)nc2ccccc12)C1CC2CCC1C2` (configuration not stated)?
USP8 inh: -5; UCHL1 inh: -2; USP7 block: 0; USP10 inh: 2

Results for O=C(CCCn1c(=O)c2sccc2n(CC(=O)NCCC2=CCCCC2)c1=O)NCc1ccc2c(c1)OCO2 ?
USP8 inh: 4; UCHL1 inh: -3; USP7 block: -1; USP10 inh: 15

What do the screens show for `CNC(=O)C1CN(C(=O)Cc2c(F)cccc2Cl)CC12CCCC2` (configuration not stated)?
USP8 inh: -10; UCHL1 inh: -3; USP7 block: -25; USP10 inh: 1

Results for Cc1nc(SCC(=O)Nc2ccc(S(N)(=O)=O)cc2)c2cnn(-c3ccccc3)c2n1 ?
USP8 inh: -22; UCHL1 inh: 4; USP7 block: 3; USP10 inh: 41*

How did Nc1nc(-c2ccc3c(c2)NC(=O)CO3)cs1 do in these assays?
USP8 inh: -40; UCHL1 inh: -3; USP7 block: 1; USP10 inh: 5

Results for COc1ccc(-c2nn(-c3ccccc3)c3[nH]c(=O)c(CNC4CCCC4)cc23)cc1 ?
USP8 inh: 26; UCHL1 inh: -9; USP7 block: 5; USP10 inh: -8

How did Cc1noc(-c2cccnc2N2CCCN(Cc3ccc(F)cc3)CC2)n1 do in these assays?
USP8 inh: -1; UCHL1 inh: 2; USP7 block: -13; USP10 inh: 0

What do the screens show for `CSc1cccc(NC2c3ccccc3C(=O)N2c2cccnc2)c1` (configuration not stated)?
USP8 inh: -10; UCHL1 inh: 3; USP7 block: -6; USP10 inh: 3

Results for COc1ccc(-c2c3c(=O)n(C)c(=O)n(C)c3cn2CCc2ccccc2)cc1 ?
USP8 inh: -203; UCHL1 inh: 0; USP7 block: -3; USP10 inh: 0

Results for Cc1nnc(NC(=O)C2CCN(c3ccc(S(N)(=O)=O)cc3[N+](=O)[O-])CC2)o1 ?
USP8 inh: 19; UCHL1 inh: 36*; USP7 block: 43*; USP10 inh: 62*

What do the screens show for `COc1cc(C2NC(=O)NC(C)=C2C(=O)OC2CCCC2)cc(OC)c1OC` (configuration not stated)?
USP8 inh: 7; UCHL1 inh: -1; USP7 block: 0; USP10 inh: 2

Results for O=C(NCc1ccc2c(c1)OCO2)c1cc2c(s1)-c1ccccc1OC2 ?
USP8 inh: 56*; UCHL1 inh: 3; USP7 block: 10; USP10 inh: 25

What do the screens show for `O=C(Nc1c(C(=O)Nc2ccc3c(c2)OCO3)oc2ccccc12)c1cc2ccccc2o1`?
USP8 inh: 79*; UCHL1 inh: 5; USP7 block: 10; USP10 inh: 6

How did Cc1nc(NCc2ccccn2)c2cc(-c3ccccc3)sc2n1 do in these assays?
USP8 inh: 30*; UCHL1 inh: 0; USP7 block: 3; USP10 inh: -1

What do the screens show for `O=C(CN1CCOCC1)Nc1ccc(NC(=O)c2ccc(Cl)cc2)cc1`?
USP8 inh: -6; UCHL1 inh: 69*; USP7 block: -4; USP10 inh: 1

Results for COc1cccc(-n2cnc3cc(C(=O)NCCc4ccccc4)ccc3c2=O)c1 ?
USP8 inh: 54*; UCHL1 inh: 4; USP7 block: 23; USP10 inh: -5

What do the screens show for `Cc1cccc(CNC(=O)CCC(=O)N2CCCn3nc(C)cc32)c1`?
USP8 inh: 0; UCHL1 inh: -1; USP7 block: -13; USP10 inh: 1

What do the screens show for `CCC(C)NC(=O)Cn1c(=O)n(-c2ccccc2)c(=O)c2ccc(C(=O)NCc3ccco3)cc21` (configuration not stated)?
USP8 inh: 25; UCHL1 inh: 4; USP7 block: -5; USP10 inh: 7

What do the screens show for `C#CCNC(=O)CC[C@H]1CNC(=O)[C@@H]2[C@@H](CCN2CC2CC2)N1C`?
USP8 inh: 6; UCHL1 inh: 0; USP7 block: 1; USP10 inh: 1

How did CC(C)(C)c1ccc(-c2nc3[nH]c(=O)cc(NC(=O)c4ccco4)n3n2)cc1 do in these assays?
USP8 inh: 43*; UCHL1 inh: 0; USP7 block: 4; USP10 inh: 15

How did O=C(CCc1c[nH]c2ccccc12)OCC(=O)c1cc2c3c(c1)CC(=O)N3CCC2 do in these assays?
USP8 inh: 32*; UCHL1 inh: 14; USP10 inh: 17

What do the screens show for `O=S1(=O)CCN(CC2CCCO2)c2c(Oc3ccc(F)cc3)nc(F)c(Cl)c21` (configuration not stated)?
USP8 inh: 70*; UCHL1 inh: 7; USP7 block: -143; USP10 inh: 9

How did COc1ccc(-c2nn(-c3ccccc3)cc2C(=O)Nc2ccc(N3CCOCC3)cc2)cc1 do in these assays?
USP8 inh: 61*; UCHL1 inh: 8; USP7 block: 1; USP10 inh: 0

Results for Cc1ccc(-n2ccn3c(CCC(=O)NCc4ccc(F)cc4)nnc3c2=O)cc1C ?
USP8 inh: 67*; UCHL1 inh: 7; USP7 block: 24; USP10 inh: 10
